Screening results (PubChem BioAssay)
GPT2 inh: inhibitors of human GPT2 alanine aminotransferase; Q8TD30; Recombinant GPT2, coupled pyruvate oxidase/HRP Amplex Red fluorescence; Potency, µM (top dose mostly 57.7 µM), without a hit: top-dose activity change, negative = inhibition, most hits filed as inhibitors; 100,000 compounds, 0.25% hits; also: % is scaled to controls: 0 for no effect and ±100 for the full control effect; nearly all actives have a fitted effect of over 60% in size
Target sequence (Q8TD30 whole entry, looked up): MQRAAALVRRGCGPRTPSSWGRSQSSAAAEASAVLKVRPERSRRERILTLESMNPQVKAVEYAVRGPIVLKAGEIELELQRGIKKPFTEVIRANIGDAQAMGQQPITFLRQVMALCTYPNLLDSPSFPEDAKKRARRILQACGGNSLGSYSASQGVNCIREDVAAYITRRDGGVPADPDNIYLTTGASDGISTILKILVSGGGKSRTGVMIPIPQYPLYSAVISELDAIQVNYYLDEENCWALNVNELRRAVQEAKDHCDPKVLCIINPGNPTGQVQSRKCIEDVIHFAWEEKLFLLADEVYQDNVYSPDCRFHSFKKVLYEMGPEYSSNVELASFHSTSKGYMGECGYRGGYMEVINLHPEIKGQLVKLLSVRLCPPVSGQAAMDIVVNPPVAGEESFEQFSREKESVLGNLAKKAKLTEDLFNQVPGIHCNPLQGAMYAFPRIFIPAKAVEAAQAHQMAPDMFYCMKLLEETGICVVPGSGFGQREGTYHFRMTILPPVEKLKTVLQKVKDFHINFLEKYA
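Recombinant GPT2 (10ng/uL) with 250uM a-KG and 2mM L-alanine, 30 min at room temperature, in HEPES pH 7.5 buffer. Pyruvate detected by pyruvate oxidase/HRP/Amplex Red fluorescence after 30 min in the dark; AOA (50uM) as positive control.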
HEK cytotox: kills HEK 293 cells. HEK 293 viability, ATP luminescence (CellTiter-Glo), 48-72 h. Potency, µM (top dose mostly 115 µM), for the others: at the highest dose activity change, negative = cytotoxicity, most hits filed as inhibitors. 94,000 compounds, 6.6% hits; also: % is scaled to controls: 0 for no effect and ±100 for the full control effect; nearly all actives have a fitted effect of over 60% in size
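250 HEK 293 cells/well; compound by pintool; incubated 48 or 72 hr at 37 degree Celsius; CellTiter-Glo added, 10 min RT, luminescence imaged.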
NPR1 antag: human Npr1 receptor antagonism; 76,000 compounds, 1.6% hits; HEK293 hNpr1 GloSensor cGMP, ANP-stimulated luminescence; P16066; Potency, µM (titrated, usually from 46.3 µM), for inactives: at the top dose activity change, negative = inhibition, hits mostly inhibitors; calls by dose curve; also: % is scaled to controls: 0 for no effect and ±100 for the full control effect; nearly all actives have a fitted effect of over 60% in size
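Compound pre-incubated 30 min at room temperature on GloSensor-loaded HEK293 cells stably carrying hNpr1 and the pGS-40F cGMP biosensor. Stimulation uses hNppA at 0.1 nM final; luminescence is taken at baseline and 20 min post-agonist.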
FLuc inh-1: inhibitors of firefly (Photinus pyralis) luciferase | P08659 | purified P. pyralis luciferase, luminescence, biochemical | Potency, µM (highest dose often 115 µM), hits mostly inhibitors | 76,000 compounds, 2.5% hits | AID 1347043; also: % is scaled to controls: 0 for no effect and ±100 for the full control effect; nearly all actives have a fitted effect of over 65% in size
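Biochemical qHTS: compound (6-point titration) added to 10uM D-luciferin plus 10uM ATP in Tris acetate pH 7.5 buffer with Mg, Tween-20 and BSA, then purified enzyme at 10nM; light output imaged.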
NIH3T3 tox: cytotoxic compounds in NIH 3T3 cells; NIH 3T3 viability, CellTiter-Glo ATP luminescence, 48-72 h; Potency, µM (top dose mostly 96.7 µM), for the others: at the top dose activity change, negative = cytotoxicity, most hits filed as inhibitors; 94,000 compounds, 4.3% hits; AID 1345082; also: % is scaled to controls: 0 for no effect and ±100 for the full control effect; nearly all actives have a fitted effect of over 55% in size
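ATP-dependent luminescence (CellTiter-Glo) served as the viability signal for NIH 3T3 cells treated with compound for 48 or 72 hr at 37 °C.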
FLuc SDR no ATP: firefly luciferase binding stabilization, ATP absent. shares compounds with FLuc inh-1. Purified FLuc-C-HiBiT, Nano-Glo HiBiT luminescence, no ATP. 1,300 compounds, 7.8% hits. AID 1963318. Potency, µM (highest dose often 32.7 µM), for the others: top-dose activation (signal gain), most hits filed as activators; also: nearly all actives have a fitted effect of over 55% in size
FLuc SDR ATP: binders stabilizing firefly luciferase, plus ATP | 1,300 compounds, 8.7% hits | Potency, µM (doses to about 32.7 µM), for inactives: at the top dose activation (gain of signal), most hits filed as activators | purified FLuc-C-HiBiT + ATP, HiBiT complementation luminescence | shares compounds with FLuc inh-1 | AID 1963319;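 also: signal reports ligand binding via conformational change of the enzyme rather than luciferase catalysis; % of control where 0% means no effect; nearly all actives have a fitted effect of over 55% in size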
FLuc inh-2: inhibitors of firefly luciferase enzymatic activity; shares compounds with FLuc inh-1; 1,300 compounds, 42% hits; Potency, µM (doses to about 32.7 µM), for inactives: at the highest dose activity change, negative = inhibition, hits mostly inhibitors; purified FLuc-C-HiBiT enzyme, luciferin luminescence; also: % is scaled to controls: 0 for no effect and ±100 for the full control effect; nearly all actives have a fitted effect of over 70% in size
The depositor's hits bear a star; [ ] = another dose, or the depositor's remark. Sampled rows, rich in hits. Any-hit rate of the full collection: about 10%. Unless noted, calls follow the shape of the dose curve; as a rule, active = well fitted curve in the direction sought with a large enough effect; inconclusive = small, poorly fitted or top-dose-only effect, or another doubt; inactive = no such curve, though single readings can be large; an effect the other way counts as inactive or inconclusive. Potency is read from the fitted curve at half-maximal effect.

COc1ccc2c(c1OC)CN1CCc3cc4c(cc3C1C2)OCO4 (stereo unspecified) was read as GPT2 inh -9.9%.
Screening COc1ncc(-c2cnc3[nH]cc(CC(=O)N4CCN(C)CC4)c3c2)cn1 returned GPT2 inh inactive, HEK cytotox inactive, NPR1 antag -11.6%[70.6 µM], FLuc inh-1 inactive and NIH3T3 tox inconclusive.
For C[N@@+]1(CC2CC2)CC[C@]23c4c5ccc(O)c4O[C@H]2C(=O)CC[C@@]3(O)[C@H]1C5 the results were GPT2 inh -8.1%.
COc1cc2c(cc1OCc1ccccc1)NC(=O)C21CCN(Cc2c(C)noc2C)CC1 was read as GPT2 inh -20.7%, HEK cytotox 25.1µM*, NPR1 antag inconclusive, FLuc inh-1 inconclusive and NIH3T3 tox inconclusive.
Screening COc1ccc2c(c1)C1(CCN(C(=O)Nc3ccc4c(c3)OCCO4)C1)C(=O)N2C (stereo unspecified) returned GPT2 inh -3.3%, HEK cytotox -28.5%, NPR1 antag -15.5%, FLuc inh-1 10µM*, NIH3T3 tox -4.3%, FLuc SDR no ATP 22.4%, FLuc SDR ATP 15.2% and FLuc inh-2 inconclusive.
Screening CC[C@H]1CN2CC[C@H]1C[C@@H]2CNC(=O)Nc1ccc(Br)cc1 returned GPT2 inh -3.5%[88.5 µM], HEK cytotox 3.2%[172 µM], NPR1 antag 6.5%[70.6 µM], FLuc inh-1 inactive and NIH3T3 tox -13.3%[174 µM].
Screening COc1cccc(CC(=O)N2[C@H]3CC[C@@H]2c2cnc(-c4ccc(F)cc4)nc2C3)c1 returned GPT2 inh -34.2%, HEK cytotox 31.6µM*, NPR1 antag 5.2%, FLuc inh-1 inactive and NIH3T3 tox inconclusive.
COc1ccc(-c2cc3c(cn2)CN(C)CCN3)cn1 was read as GPT2 inh inactive, HEK cytotox -23.6%[230 µM], NPR1 antag -20.8%[70.6 µM], FLuc inh-1 6.31µM*, NIH3T3 tox inconclusive, FLuc SDR no ATP 19.9%[65.7 µM], FLuc SDR ATP 15.5%[65.7 µM] and FLuc inh-2 inconclusive.
CN1CCN(C(=O)Cc2c[nH]c3ncc(-c4ccc(CO)cc4)cc23)CC1 was read as GPT2 inh -10.6%[88.5 µM], HEK cytotox inconclusive, NPR1 antag -0.1%[70.6 µM], FLuc inh-1 inactive and NIH3T3 tox 25.1µM*.
`CO[C@H]1[C@H](O)[C@H](O[C@H]2CC[C@]3(C=O)C4CC[C@]5(C)[C@H](C6=CC(=O)OC6)CC[C@]5(O)C4CC[C@@H]3C2)O[C@@H](C)[C@@H]1O` (stereo partly specified) gave GPT2 inh 3.6%[27.3 µM].
COc1ccc(NC(=O)OC[C@H]2C[C@@H]3CCN2C[C@@H]3c2cc(-c3ccc(N(C)C)cc3)nc(C)n2)cc1 was read as GPT2 inh inactive, HEK cytotox 17.8µM*, NPR1 antag -14.3%, FLuc inh-1 inactive and NIH3T3 tox 15.8µM*.
C=C[C@H]1CN2CC[C@H]1C[C@@H]2CNC(=O)Nc1cc(OC)cc(OC)c1 was read as GPT2 inh 3.9%[88.5 µM], HEK cytotox -4.5%[172 µM], NPR1 antag -0.2%[70.6 µM], FLuc inh-1 inactive and NIH3T3 tox inconclusive.
Screening CN1CCN(C(=O)COc2ccc(-c3nc4ccccc4s3)cc2)CC1 returned FLuc SDR no ATP 1.57µM*, FLuc SDR ATP inconclusive and FLuc inh-2 0.495µM*.
C=C[C@H]1CN2CC[C@H]1C[C@@H]2CNC(=O)Nc1ccc(OC(F)(F)F)cc1 was read as GPT2 inh -0.7%[88.5 µM], HEK cytotox -11.6%[172 µM], NPR1 antag -0.2%[70.6 µM], FLuc inh-1 inactive and NIH3T3 tox inconclusive.
CN(C)c1ccc(C(=O)NC[C@H]2C[C@@H]3CCN2C[C@@H]3CN(C)c2ccccc2)cc1 was read as GPT2 inh inactive, HEK cytotox inconclusive, NPR1 antag -6.0%[70.6 µM], FLuc inh-1 inactive and NIH3T3 tox inconclusive.
O=C(Nc1ccc2c(c1)OCCO2)c1cccn(Cc2ccccc2)c1=O was read as FLuc SDR no ATP 16.1%, FLuc SDR ATP 10.7% and FLuc inh-2 inconclusive.
O=C1NC2(CCCN(Cc3cccnc3)C2)COc2ccccc21 (stereo unspecified) was read as GPT2 inh 3.4%[88.5 µM], HEK cytotox 89.1µM*, NPR1 antag -22.5%[70.6 µM], FLuc inh-1 inactive and NIH3T3 tox 35.5µM*.
For CCCN1CCNc2cc(Nc3ccccc3)ncc2C1 the results were GPT2 inh -2.9%[88.5 µM], HEK cytotox 89.1µM*, NPR1 antag -0.7%[70.6 µM], FLuc inh-1 6.31µM*, NIH3T3 tox inconclusive, FLuc SDR no ATP 26.9%[65.7 µM], FLuc SDR ATP 19.0%[65.7 µM] and FLuc inh-2 inconclusive.
`COC1C(O)C(C)OC(OC2C(CO)O[C@@H](O[C@@H]3CC4CCC5C(CC[C@]6(C)[C@@H](C7=CC(=O)OC7)CC[C@]56O)[C@@]4(C)[C@H](O)C3)C(O)C2O)C1O` (stereo partly specified) gave GPT2 inh -13.2%[17.1 µM].
For CC[C@H]1CN2CC[C@H]1C[C@@H]2CNS(=O)(=O)c1ccc2ccccc2c1 the results were GPT2 inh inactive, HEK cytotox inconclusive, NPR1 antag 1.0%[70.6 µM], FLuc inh-1 inactive and NIH3T3 tox -14.3%[174 µM].
`CCn1cc(-c2cc3c(cn2)CN(C)CCN3)cn1` gave FLuc SDR no ATP 15.6%[65.7 µM], FLuc SDR ATP 9.1%[65.7 µM] and FLuc inh-2 inconclusive.
For COc1cc2c(cc1OC1CCCC1)NC(=O)C21CCN(C(=O)c2cccc(O)c2)CC1 the results were GPT2 inh -4.5%[88.5 µM], HEK cytotox 79.4µM*, NPR1 antag -22.1%[70.6 µM], FLuc inh-1 inactive and NIH3T3 tox inconclusive.
